About 83,000 compounds went through this panel and 20% of them were active in at least one assay; those are over-represented in the sample as a whole.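 Cell lines were cultured in 96-well plates, exposed to a single compound concentration, and assessed for percent growth 48 hours later.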 Unmarked numbers belong to inactive results. Calls of active or inactive are those of the source. The calls were made as follows: active = growth percent below 10; inactive = the rest.
Tests used:
Assay in all cases: NCI-60 one-dose screen, 48 h (100 = growth as untreated, 0 = no growth, -100 = all killed)
Conditions in all cases: 10 µM unless noted
SK-MEL-2 melanoma = test system: SK-MEL-2 melanoma
EKVX NSCLC = test system: EKVX NSCLC
SN12C renal = test system: SN12C renal
UO-31 renal = test system: UO-31 renal
TK-10 renal = test system: TK-10 renal
ACHN renal = test system: ACHN renal
CAKI-1 renal = test system: CAKI-1 renal
A498 renal = test system: A498 renal
MOLT-4 leukemia = test system: MOLT-4 leukemia
CCRF-CEM leukemia = test system: CCRF-CEM leukemia

Row | Compound | growth (SK-MEL-2 melanoma) | growth (EKVX NSCLC) | growth (SN12C renal) | growth (UO-31 renal) | growth (TK-10 renal) | growth (ACHN renal) | growth (CAKI-1 renal) | growth (A498 renal) | growth (MOLT-4 leukemia) | growth (CCRF-CEM leukemia)
1 | CC1(C)CC[C@]2(C(=O)N3CCOCC3)CC[C@]3(C)C(=CC[C@@H]4[C@@]5(C)CC[C@H](OC(=O)c6cccnc6)C(C)(C)[C@@H]5CC[C@]43C)[C@@H]2C1 | 84.4% | 88.2% | 74.4% | 62.9% | 83% | 45.3% | 40.1% | 70.3% | 49% | 
2 | CCc1ccccc1NC(=O)/C(C#N)=C/c1ccc(OC)cc1 | 104% | 92.7% | 94% | 80.5% | 115% | 97.4% | 103% | 100% | 87.3% | 
3 | CCN(CC)CCCNc1ccc(Nc2ccc(OC)cc2)cc1 | 108% | 81.1% | 92.3% | 48% | 88.2% | 94.1% | 84.5% | 55.3% | 32.7% | 
4 | CC/C=C\C[C@H](O)C/C=C1/C(=O)C=C[C@@H]1C/C=C\CCCC(=O)OC | -2.28% (active) | 35.5% | -7.19% (active) | -75.1% (active) | -1.5% (active) | -57.5% (active) | -15.6% (active) | 103% | -6.76% (active) | 
5 | COc1cc(OC)cc(C2CC(=O)Nc3c2c(C)nn3-c2nc3ccccc3[nH]2)c1 (stereo not drawn) | 38.4% | 17.7% | 20% | 13.1% | 24.2% | 19.3% | 30.3% | -10.1% (active) | -8.06% (active) | 
6 | COc1cc2c(cc1-c1c(C)noc1C)ncc1nc(C3CCCCC3)n(C3CCC(OC(F)F)CC3)c12 (stereo not drawn) | 6.6% (active) | 41.1% | 52.7% | 8.28% (active) | 24.1% | 37.4% | 42.7% | 28.3% | 18.4% | 
7 | Cc1ccccc1NC(=O)N/C(N)=N/c1nc(C)c(C)s1 | 53.9% | 55% | 39.7% | 54.9% | 70.3% | 46.5% | 31.1% | -17.7% (active) | 30.1% | 13.3%
8 | CC(C)(C)c1ccc(/C=C/C(=O)Nc2ccc(O)cc2)cc1 | 94.6% | 89.2% | 61.8% | 31.6% | 103% | 60.6% | 61.7% | 103% | 29.4% | 
9 | Cc1cccc(Cc2cnc(NC(=O)/C=C/c3ccco3)s2)c1 | 30.8% | 33.7% | 29.3% | 37.3% | 52.8% | 35.3% | 30.4% | 13.8% | 15.9% | 
10 | Nc1nc(N)c2c(n1)NC(c1ccccc1)C1CCc3ccccc3C1=N2 (stereo not drawn) | 86.6% | 39.2% | 66% | 55.9% | 36% | 39.3% | 34.1% | 42.5% | 15.1% | 
11 | Cc1ccc(S(=O)(=O)n2cc(CNc3ccc(N4CCOCC4=O)cc3)c3ccccc32)cc1 | 102% | 98.5% | 84.3% | 43.3% | 65.2% | 46.7% | 30.4% | -51.1% (active) | 82.7% | 
12 | Cn1c(-c2c(N)n(Cc3ccc(C(F)(F)F)cc3)c3nc(C#N)c(C#N)nc23)nc2ccccc21 | 15.4% | 1.13% (active) | 14.4% | -23% (active) | -12.9% (active) | 3.12% (active) | 9.68% (active) | -6.26% (active) | -16.8% (active) | 
13 | C=CCOC1=CC(=O)c2ccccc2C1=O | 60.5% | 116% | 82.9% | 74.2% | 113% | 83% | 101% | 74.6% | 65.8% | 
14 | Cc1cccc(Cc2cnc(NC(=O)c3ccc4nnsc4c3)s2)c1 | 82.7% | 87.4% | 92.9% | 78.5% | 80.9% | 70.3% | 60.2% | 106% | 90.2% | 
15 | CN(C)CC1=NC2SC=C(c3ccccc3)C2C(=O)N1CC#N (stereo not drawn) | 104% | 95.9% | 109% | 13.2% | 95.3% | 104% | 97.5% | 103% | 82% | 
16 | COc1ccccc1NC(=O)N/C(N)=N/c1nc2ccccc2s1 | 48.6% | 53.2% | 37.1% | 52.9% | 59.3% | 42.2% | 36.4% | -10.5% (active) | 15.4% | 
17 | NS(=O)(=O)c1cnccc1Oc1cccc2cccnc12 | 107% | 97.1% | 99.4% | 78.3% | 107% | 102% | 111% | 99.1% | 93% | 
18 | Cc1nn(-c2ccccc2)c(Cl)c1/C=C(/NC(=O)c1ccccc1)c1nc2ccccc2[nH]1 | 111% | 94.4% | 91.2% | 80.2% | 106% | 92.4% | 84.1% | 88.2% | 79.9% | 
19 | Cn1c(-c2c(N)n(Cc3cccnc3)c3nc(C#N)c(C#N)nc23)nc2ccccc21 | 107% | 87.1% | 106% | 31.5% | 55.5% | 85.8% | 92.1% | 98.9% | 74.1% | 
20 | N=C1C(c2nc(-c3ccc(Br)cc3)cs2)=C(O)CN1CC1CCCO1 (stereo not drawn) | 89.8% | 98.7% | 111% | 20.8% | 135% | 88% | 90.4% | 96.4% | 70.3% | 
21 | COC(=O)[C@H](CSC)N(C)C(=O)[C@@H]1CSSC[C@@H](NC(=O)c2nc3ccccc3cc2O)C(=O)NCC(=O)N1C | 61.3% | 82.8% | 66.5% | 71.9% | 88.4% | 88% | 104% | 102% | 23.8% | 
22 | C=CCn1c(C)nc2cc(Nc3nc(N4CCCC4)nc4ccccc34)ccc21 | 109% | 97.7% | 90.3% | 68.1% | 108% | 103% | 84.9% | 71.4% | 49.9% | 
23 | N#C/C(=C\c1ccc2c(c1)OCO2)n1nnc2cc(F)c(F)cc21 | 78.7% | 82.7% | 68.3% | 61.3% | 101% | 65.1% | 50.7% | 44.9% | 63.9% | 
24 | CCN(CC)CCN1CC(O)=C(c2nc(-c3ccc(Cl)cc3)cs2)C1=N | 100% | 82.8% | 64.5% | -24.7% (active) | 89.2% | 42.5% | 43.2% | 56.5% | 1.18% (active) | 
25 | COc1cc2c(cc1-c1c(C)noc1C)ncc1nc(C3CCC(F)(F)CC3)n(C3CCC(OC(F)F)CC3)c12 (stereo not drawn) | 46% | 53.9% | 76.6% | 18.2% | 41.3% | 66.2% | 52.1% | 61.2% | 59.7% | 
26 | CCN(CC)CCN1C(=O)c2c(c(C)c3c(oc4cc(O)ccc43)c2C)C1=O | 108% | 103% | 86.9% | 69.2% | -92.3% (active) | 49.5% | -92.5% (active) | 101% | -33.6% (active) | 
27 | CC(=O)N1N=C(c2ccc(Nc3nc(Nc4ccc(F)cc4)nc(Nc4ccc(F)cc4)n3)cc2)CC1c1cccc([N+](=O)[O-])c1 (stereo not drawn) | 62.5% | 90.2% | 98.1% | 73% | 104% | 93% | 124% | 78.9% | 8.35% (active) | 
28 | COC(=O)c1c2c(c(C)[n+]([O-])c1C)C(=O)C(NCc1ccc(F)cc1)=CC2=O | 30.6% | 58.8% | -2.05% (active) | 71.9% | 81.4% | 48.3% | 50.7% | 98.6% | -19.6% (active) | 

Reference: PubChem BioAssay (NCI)
